Test results: PubChem BioAssay AID1626 (SRMLSC, 2009)
Several values for one entry are separate records, joined by “and”; a condition that tells them apart may be missing. Equal entries are not always repeated. The whole screen tested about 220,000 compounds, of which about 2,000 (0.91%) were called active. Inconclusive results (about 2%) are left out. Not all results are given here. Entries with a potency or affinity are not part of this list. Values without a mark were called inactive. Cut-off read from the data, not from the text of the source: inconclusive = inhibition above about 80% without an active follow-up result; inactive = below that; test concentration not stated here.

Test: M. tuberculosis H37Rv growth inhibitors, H37Rv strain (AID 1626);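 note: bacteria incubated seven days before Alamar blue readout; 0% = bacteria only wells and 100% = bacteria with antibiotic wells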
Settings: stronger effect = higher value, concentration not given here
`Cc1csc(Nc2cccc3ccccc23)n1` gave an inhibition of 6.85%. `Cc1ccc(C(=O)Nc2ccccc2-c2ccccc2)cc1[N+](=O)[O-]` gave an inhibition of 14.5%. With `COC(=O)CSc1snnc1-c1ccc(F)cc1` the inhibition was -0.55%. `Cc1nn(Cc2c(Cl)cccc2Cl)c(Cl)c1/C=N/NC(=O)c1cccnc1` showed an inhibition of -3.52%. In the case of `CCc1ccc(NC(=O)C(NS(=O)(=O)c2cccc3nsnc23)c2ccccc2)cc1` (stereo not given), the inhibition is reported as -4.05%. In the case of `Cc1cccc(C(=O)Nc2cccc(OC(=O)c3cccc(C)c3)c2)c1`, the inhibition is reported as 11.6%. For `Cc1ccc(NC(=O)c2ccccc2)cc1OC(=O)c1ccccc1`, the inhibition was 6.17%. For `OCCN1CCN(CC(O)COc2ccc(-c3ccccc3)cc2)CC1` (stereo not given), the inhibition was 5.51%. Work on `OCCN1CCN(CC(O)COc2ccc(Cl)cc2)CC1` (stereo not given) yielded an inhibition of 1.07%. `Cc1ccc(CS(=O)(=O)CCC(=O)NCCC2=CCCCC2)cc1` showed an inhibition of 7.74%. Molecule `CCCCc1n[nH]c(=S)n1Cc1ccccc1` has an inhibition of -1.46%. `COc1cccc2[nH]c3c(N4CCC5(CC4)OCCO5)ncnc3c12` gave an inhibition of 1.2%. `CC(C)=CCc1cc([C@@H]2COc3c(ccc4c3C=CC(C)(C)O4)C2)c(O)cc1O` gave an inhibition of 8.4%. Work on `CC1(C)C=Cc2c(ccc3c2OC[C@@H](c2ccc(O)cc2O)C3)O1` yielded an inhibition of 1.16%. Molecule `COc1ccc2nc(NC(=O)c3cc(S(=O)(=O)N4CCOCC4)ccc3C)sc2c1` has an inhibition of 14.6%. For `O=C(c1cn(-c2ccccc2)nc1-c1ccccc1)N1CCOCC1`, the inhibition was -8.16%. `COc1ccccc1/C=N/NC(=S)NCc1ccco1` showed an inhibition of -0.41%. For `CCOC(=O)C1CCCc2c1[nH]c1c(C(=O)O)cccc21` (stereo not given), the inhibition was -6.94%. `CCOC(=O)c1ccc2[nH]c3c(c2c1)CCCC3C(=O)OCC` (stereo not given) showed an inhibition of -4.38%. In the case of `CCOc1ccc(S(=O)(=O)N/N=C2/CC(c3ccccc3)Oc3ccccc32)cc1` (stereo not given), the inhibition is reported as -11.9%. Work on `COC(=O)C1C(c2ccccc2)C=CC(c2ccccc2)C1C(=O)O` (stereo not given) yielded an inhibition of 1.24%. With `COC1=C(Nc2ccc(C)cc2)C(=O)c2ccccc2C1=O` the inhibition was 12.8%. With `O=C1C=C(Nc2ccc(O)cc2)C(=O)c2ccccc21` the inhibition was 5.07%. `O=C1C(Cl)=C(Nc2ccccc2)C(=O)c2ccccc21` gave an inhibition of -1.42%. `CCCCNC1=CC(=O)C(=O)c2ccccc21` gave an inhibition of 1.34%. Molecule `O=C1C(Nc2ccccc2)=C(NS(=O)(=O)c2ccccc2)C(=O)c2ccccc21` has an inhibition of 8.84%. Molecule `O=C1C(Nc2ccccc2)=C(N2CCCCC2)C(=O)c2ccccc21` has an inhibition of -1.08%. `Cc1ccc(NC2=C(Cl)C(=O)c3ccccc3C2=O)cc1` showed an inhibition of -1.97%. In the case of `O=C1C=C(Nc2ccccc2C(=O)O)c2ccccc2C1=O`, the inhibition is reported as 1.72%. `O=C(c1cc(-c2ccc(Cl)cc2)n(-c2ccc(Cl)c(Cl)c2)n1)N1CCOCC1` showed an inhibition of -1.31%. With `Cc1ccc(OCC(=O)Nc2cccc3nsnc23)c(C)c1` the inhibition was 7.75%. Work on `COCOc1ccc(C=O)cc1OCOC` yielded an inhibition of -3.9%. Work on `COc1cc(Cl)c(C)cc1NC(=O)c1ccc(S(C)(=O)=O)cc1` yielded an inhibition of 3.38%. Molecule `CCOc1cc(C=O)ccc1OS(=O)(=O)c1ccc(NC(C)=O)cc1` has an inhibition of 5.36%. Work on `COc1ccc(CN2C(=O)c3oc4ccccc4c(=O)c3C2c2ccc(O)c(OC)c2)cc1` (stereo not given) yielded an inhibition of -7.03%. Molecule `Cc1onc(-c2cccc(Cl)c2Cl)c1C(=O)O/N=C(\N)c1ccc([N+](=O)[O-])o1` has an inhibition of 67%. `O=c1nc(NCc2ccco2)sc2ncccc12` showed an inhibition of -7.68%. Work on `O=C1c2ccc(Oc3ccc4c(c3)C(=O)N(CCCCO)C4=O)cc2C(=O)N1CCCCO` yielded an inhibition of -9.34%. Molecule `Cc1ccc2c(c1)C(=O)N(CCCCO)C2=O` has an inhibition of -0.27%. Work on `COCCNC(=O)c1ccc2c3n(nc2c1)-c1ccc(Cl)cc1CO3` yielded an inhibition of -12.9%. Work on `CCOC(=O)c1sc(NC(=O)CCN2CCC(C)CC2)c(C(=O)OCC)c1C` yielded an inhibition of 5.65%. In the case of `O=C(COc1ncnc2ccccc12)c1ccc2c(c1)OCCO2`, the inhibition is reported as -5.58%. `O=C(O)C1CC=CCC1C(=O)Nc1ccccc1` (stereo not given) gave an inhibition of -3.59%. `O=C(O)[C@H]1CCCC[C@H]1C(=O)Nc1ccc(Nc2ccccc2)cc1` gave an inhibition of 3.28%. `CCCc1cc(=O)n2[nH]c(NCc3ccc(OC)c(OC)c3)nc2n1` gave an inhibition of 3.17%. With `Cc1ccc(C)c(NC(=O)C(Sc2ncnc3ccccc23)c2ccccc2)c1` (stereo not given) the inhibition was -1.19%. `CC(NC(N)=O)C(=O)Nc1ccc(Cl)c(S(=O)(=O)Nc2ccc(Cl)cc2)c1` (stereo not given) gave an inhibition of 0.16%. In the case of `CCOc1ccc(NS(=O)(=O)c2cc(NC(=O)c3ccc(C)cc3)ccc2Cl)cc1`, the inhibition is reported as 11.8%. For `COc1ccc(NC(=O)c2cccc(OC(F)F)c2)cc1Cl`, the inhibition was 0.2%. `O=C(Nc1ccc(OC(F)F)c(Cl)c1)c1cccc(OC(F)F)c1` gave an inhibition of 10.2%. Molecule `CCOC(=O)c1cc(NC(=O)NCc2ccco2)c(C)nc1C` has an inhibition of -7.42%. In the case of `O=c1cc(N2CCCCC2)c2ccccc2o1`, the inhibition is reported as -1.79%. `CCOc1cc(CN2CCN(c3cccc(C(F)(F)F)c3)CC2)ccc1O` showed an inhibition of -11.9%. In the case of `CCC/C=N/NC(=O)c1cccc(Br)c1`, the inhibition is reported as 7.16%. Molecule `COc1ccc(-c2nsc(SCC(=O)NCc3ccc4c(c3)OCO4)n2)cc1` has an inhibition of 6.74%. `Cc1ccc(-c2nsc(SCC(=O)NCc3ccc4c(c3)OCO4)n2)cc1` showed an inhibition of 13.2%. In the case of `O=C(CSc1nc(-c2ccccc2Cl)ns1)Nc1ccc2c(c1)OCO2`, the inhibition is reported as 98.8%. For `Cc1ccccc1-c1nsc(SCC(=O)Nc2ccc3c(c2)OCO3)n1`, the inhibition was 16.3%. Molecule `Cc1ccc(NC(=O)C2CCCN(C(=O)c3ccc(Cl)cc3)C2)cc1C` (stereo not given) has an inhibition of 2.5%. In the case of `CC1=NN(C(=O)c2ccco2)C(O)(c2ccccc2)C1` (stereo not given), the inhibition is reported as -2.5%. `CC(=O)c1cccc(N(CC(=O)N2CCCCC2)S(C)(=O)=O)c1` showed an inhibition of 1.7%. In the case of `CCOc1cc(NC(=S)NCC2CCCO2)c(OCC)cc1NC(=O)c1ccc(F)cc1` (stereo not given), the inhibition is reported as 1.9%. With `COc1ccc(-c2[nH]ncc2CNCCn2cccn2)c(F)c1` the inhibition was -7%. With `COc1ccccc1OCC(O)CNCc1ccc2c(c1)OCO2` (stereo not given) the inhibition was -7.62%. `Cc1[nH]n(-c2ccccc2)c(=O)c1C=NCCc1ccccc1` gave an inhibition of 0.59%. Molecule `CCCCN=Cc1c(C)[nH]n(-c2ccccc2)c1=S` has an inhibition of -2.18%. Work on `CS/C(=C\[N+](=O)[O-])Nc1ccc(F)cc1` yielded an inhibition of 3.42%. `O=C(CN1CCCc2ccccc21)NC(=O)NC1CCCCC1` showed an inhibition of 6.06%. Work on `O=C(NC(Nc1nc2ccccc2s1)(C(F)(F)F)C(F)(F)F)c1ccccc1` yielded an inhibition of -8.04%. With `O=C(NC(Nc1nc2ccc([N+](=O)[O-])cc2s1)(C(F)(F)F)C(F)(F)F)c1cccnc1` the inhibition was 5.87%. In the case of `Cc1cc2nnc(SCC(=O)NCc3cccs3)n2c(N)n1`, the inhibition is reported as -5.08%. For `COc1ccc(-c2nn(-c3ccccc3)cc2/C=N/NC(N)=S)cc1OC`, the inhibition was 2.96%. `COc1ccc(-c2nn(-c3ccccc3)cc2/C=N/n2cnnc2)cc1OC` gave an inhibition of -15.3%. `CCCn1nnnc1NC(=O)COc1ccc(CC)cc1` gave an inhibition of 0.65%. Molecule `CC(=O)N1N=C(c2cccnc2)OC1c1ccccc1Cl` (stereo not given) has an inhibition of 2.68%. In the case of `CCCCC(=O)Nc1cccc(NC(=O)CC)c1`, the inhibition is reported as 3.01%. With `O=C(CS)Nc1ccc2ccccc2c1` the inhibition was -9.08%. In the case of `CC(C)CC(=O)Nc1ccc2ccccc2c1`, the inhibition is reported as 85.1% and -4.53%. In the case of `COc1ccc(N/C(C)=C/C(=S)Nc2ccccc2)cc1`, the inhibition is reported as 29.2%. With `Cc1ccc(NC(=O)COC(=O)/C=C/c2cccs2)cc1` the inhibition was -0.47%. In the case of `CCCCC(=O)Nc1ccc(C)c(O)c1`, the inhibition is reported as 2.73%. `NC(=O)c1ccc(NC(=O)COC(=O)/C=C/c2cccs2)cc1` gave an inhibition of -2.1%. `C/C(=C\C(=S)Nc1ccccc1)Nc1ccccc1` gave an inhibition of 4.78%. Work on `O=S(=O)(CCOc1ccccc1)c1nc2ccccc2[nH]1` yielded an inhibition of -6.66%. In the case of `COCCCn1c(SCC(=O)Nc2nc3ccccc3s2)nnc1-c1ccoc1C`, the inhibition is reported as 4.35%. `Cc1cc(C)c(S(=O)(=O)N2CCCCC2)c(C)c1N(C)S(=O)(=O)c1ccc(Cl)cc1` gave an inhibition of 1.13%. `CCOc1nc(C)ccc1-c1noc(CC)n1` showed an inhibition of -1.19%. Work on `CCOC(=O)C1CSC(CC(=O)Nc2ccc(Cl)cc2)C(=O)N1` (stereo not given) yielded an inhibition of -6.13%. Work on `OC1(CNCc2cn[nH]c2-c2cc3ccccc3o2)CCCCC1` yielded an inhibition of -6.25%. Work on `COc1cccc(-n2c(SCc3c(C)noc3C)nnc2-c2cccc(S(=O)(=O)N(C)C)c2)c1` yielded an inhibition of 4.97%. For `Cc1ccccc1OCc1csc(N)n1`, the inhibition was 3.59%. With `CN=C(C)c1c(O)c2ccccc2oc1=O` the inhibition was -1.28%. In the case of `CC(C)N(C(=O)Cn1c(SCC(=O)Nc2nccs2)nc2ccccc21)C(C)C`, the inhibition is reported as 0.44%. Molecule `CC(=O)N1N=C(c2cccc(Br)c2)OC12CCCC2` has an inhibition of -8.1%. In the case of `CC(=O)CC(=O)Nc1ccc(Nc2ccccc2)cc1`, the inhibition is reported as 6.81%. With `CC(=O)Nc1ccc2ccccc2c1` the inhibition was 12.4%. In the case of `CCC(=O)Nc1ccc(-c2csc(C)n2)cc1`, the inhibition is reported as 45.9%. Molecule `CCOC(=O)C(C(=O)OCC)C(Nc1ccccc1)c1ccccc1` (stereo not given) has an inhibition of 1.08%. `Cc1nc(-c2ccc(NC(=O)CC(C)C)cc2)cs1` showed an inhibition of 31.2%. Work on `CCOC(=O)CS(=O)(=O)c1ccc2ccccc2c1` yielded an inhibition of -12.2%.
